D1 ag = Allosteric Agonists of the Human D1 Dopamine Receptor: qHTS | D(1A) dopamine receptor (Homo sapiens), P21728 | HEK293 T-REx D1 cells, calcium flux, agonist mode | activation, % at 2 µM | 360,000 compounds, 1% hits | AID 504660, 2011; further: 0% is about no effect
Target sequence (P21728 whole entry, looked up): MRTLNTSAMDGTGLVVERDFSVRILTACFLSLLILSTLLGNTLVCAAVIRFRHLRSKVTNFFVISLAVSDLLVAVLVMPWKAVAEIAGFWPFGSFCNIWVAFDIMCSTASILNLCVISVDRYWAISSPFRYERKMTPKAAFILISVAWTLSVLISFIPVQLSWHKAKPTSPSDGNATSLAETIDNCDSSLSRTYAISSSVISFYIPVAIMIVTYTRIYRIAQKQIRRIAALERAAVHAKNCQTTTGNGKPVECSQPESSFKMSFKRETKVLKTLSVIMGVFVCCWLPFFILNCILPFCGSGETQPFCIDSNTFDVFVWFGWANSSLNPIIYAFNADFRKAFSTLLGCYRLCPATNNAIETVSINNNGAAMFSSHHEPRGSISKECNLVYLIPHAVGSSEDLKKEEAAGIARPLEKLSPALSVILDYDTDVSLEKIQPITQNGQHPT
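Agonism was scored from calcium flux recorded over 180 s (1 read/s) after pintool compound addition, following a 10-cycle baseline. Cells were inducible force-coupled HEK293 TREx D1, plated overnight at 30 C and loaded with no-wash calcium dye.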
TRHR agonist = qHTS for Small Molecule Agonists and Allosteric Enhancers of Human TRH Receptor: Primary Screen for Agonists. TRHR cells, calcium flux fluo-8, FDSS agonist mode. activation, % at 2 µM. 360,000 compounds, 0.18% hits. AID 493084, 2011; further: 0% is about no effect
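In this calcium-flux screen, cells bearing human TRHR are dye-loaded with fluo-8, baselined for 10 cycles, then exposed to library compounds; positive kinetic calcium responses during the agonist phase mark hits, with TRH as control.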
D1 PAM = Potentiators of Human D1 Dopamine Receptor: qHTS. D(1A) dopamine receptor (Homo sapiens), P21728. HEK293 TREx D1 cells, calcium flux, dopamine EC20 potentiation. potentiation, % at 10 µM. 360,000 compounds, 0.036% hits. AID 504651, 2011; in the data active means potentiation above about 30%; further: 0% is about no effect
TRHR PAM = qHTS for Small Molecule Agonists and Allosteric Enhancers of Human TRH Receptor: Primary Screen for Enhancers; TRHR cells, fluo-8 calcium fluorescence, EC20 TRH enhancement; 360,000 compounds, 0.66% hits; enhancement, % at 2 µM; Thyrotropin-releasing hormone receptor (Homo sapiens), P34981; in the data active means enhancement above about 30%; further: 0% is about no effect
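TRHR-expressing cells loaded with fluo-8 calcium dye were read kinetically (ex 480/em 530) during compound addition, then stimulated with an EC20 of TRH (10 nM final). Enhancement of the Gq-mediated intracellular calcium response was scored.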
D1 antag = Antagonist of Human D 1 Dopamine Receptor: qHTS. D(1A) dopamine receptor (Homo sapiens), P21728. activity change, negative = inhibition, % at 10 µM. 360,000 compounds, 3.2% hits. HEK293 TREx D1 cells, calcium flux, dopamine EC80; hits give low values; in the data active means activity change below about -30%; further: on the % scale 0 is the no-effect control and ±100 the full control effect
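Kinetic fluorescence of a calcium dye serves as the read-out. D1-expressing Hek293 Trex cells, induced overnight at 30 C, are exposed to compound for 180 s before an EC80 dopamine addition, then read 180 s further.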
* = called active by the depositor; x = no result given. The list is not random: actives were taken first. Their share in the collection is about 4.7%. Unless noted, no stated cut-off is given here; in the data, active means activation above about 30%; inactive means the rest.

SMILES | D1 ag | TRHR agonist | D1 PAM | TRHR PAM | D1 antag
Fc1ccccc1-c1nc(N2CCN(c3cccc(Cl)c3)CC2)c2ccccc2n1 | 3 | 1 | 0 | -3 | 10
Clc1cccc(Cl)c1CSc1nnc(-c2sccc2-n2cccc2)o1 | 50* | 0 | -1 | 12 | -2
COC(=O)/C(N=Nc1c(C)n(C)n(-c2ccccc2)c1=O)=C(\C)O | 1 | 0 | 1 | 33* | -9
CC1CCc2sc(C(=O)NCC(C)(C)N3CCOCC3)cc2C1 (stereo not given) | 3 | 0 | -2 | 4 | -68*
COC(=O)COc1cccc(/C=N/NC(=O)CCSc2ccccc2)c1 | 5 | 0 | -4 | -1 | -34*
N#Cc1c(C(F)(F)F)cc(-c2cccs2)nc1SCC(=O)Nc1cccc(C(F)(F)F)c1 | 68* | 26 | 3 | 7 | -5
CCOC(=O)C1(CC2CC2)CCN(S(=O)(=O)/C=C/c2ccccc2)CC1 | 9 | 0 | -11 | -3 | -80*
O=c1[nH]c(=O)n(Cc2ccco2)c2c1C(C(F)(F)F)(C(F)(F)F)N=C(CCC1CCCCC1)N2 | 26 | 2 | -5 | 4 | 23
O=C(Nc1nc(-c2ccccc2)cs1)c1ccccc1NS(=O)(=O)c1ccc(F)cc1 | 15 | 4 | -6 | 13 | -48*
CC(C)c1ccc(NC(=O)Cn2cc(S(=O)(=O)Cc3ccccc3Cl)c3ccccc32)cc1 | 4 | 1 | 5 | 7 | 10
O=C(O)COc1ccccc1/C=N/NC(=O)CNC(=O)c1ccco1 | 2 | 0 | -3 | 3 | -58*
COc1cccc(-c2cc(C(F)(F)F)n3nc(C(=O)N4CCCCC4c4cccnc4)cc3n2)c1 (stereo not given) | 1 | -1 | -11 | 2 | -49*
CCc1ccccc1NC(=O)c1cc2nc(-c3ccc(OC)c(OC)c3)cc(C(F)(F)F)n2n1 | 1 | 2 | -2 | 8 | 4
Cc1cc(C)cc(NC(=O)CNS(=O)(=O)c2ccc3nc(C)sc3c2)c1 | -2 | -1 | -4 | -4 | 24
Cc1cc(C)nc(CCNC(=O)c2cc(COc3ccc(F)cc3F)on2)n1 | 1 | -1 | 2 | 0 | -34*
COc1ccc(-c2[nH]ncc2CN2CCC(OCc3ccccc3)CC2)c(F)c1 | 11 | 0 | -5 | 1 | -52*
Nc1c(C(=O)Nc2ccccc2)nnn1Cc1ccc(F)cc1Cl | 88* | 16 | 2 | 0 | -31*
CCN(CC)C1=NS(=O)(=O)c2cc([N+](=O)[O-])ccc21 | -1 | 0 | -2 | 34* | 15
O=S(=O)(c1ccccc1Oc1ccc(Cl)cc1Cl)N1CCCCC1 | 5 | -1 | -1 | -4 | -47*
Cc1ccc(-c2nn(-c3ccccc3)cc2C2CC(c3cccs3)=NN2C(=O)CCCC(=O)O)cc1 (stereo not given) | 1 | 0 | -7 | -2 | -7
COc1ccccc1NC(=O)C1CCCN(S(=O)(=O)c2c(C)noc2C)C1 (stereo not given) | 5 | 0 | -3 | -1 | -10
Cc1ccccc1N(CC(=O)NCCc1ccccc1)C(=O)CCC(=O)Nc1ccccn1 | 1 | -3 | 1 | 1 | -9
O=C(OCn1nnc2ccccc2c1=O)c1ccco1 | -1 | 0 | 7 | 2 | 5
Cc1ccc(CSc2nc(=O)c3c(n2C)NC(=O)CC3c2ccc(OC(C)C)cc2)cc1 (stereo not given) | 46* | 7 | 0 | -4 | -27
COc1ccc(CCNC(=O)CSCc2nc(-c3ccc(OC)c(OC)c3)oc2C)cc1OC | 0 | 0 | -2 | -7 | 1
Cc1cc2c(=O)n(CC(=O)N3CCN(c4ccccc4)CC3)cnc2s1 | -1 | -2 | -3 | 1 | 0
Cc1ccc2[nH]c(C(=O)N3CCCC(Nc4ccc(F)cc4)C3)cc2c1 (stereo not given) | 3 | 1 | -8 | 4 | -30*
COc1ccccc1NC(=O)CCn1c(=S)oc2ccccc21 | 2 | -1 | -8 | 19 | 4
